# Results reported in PubChem BioAssay (NCI).
# The panel holds about 83,000 compounds, 20% with a hit somewhere; the sample as a whole holds those more often.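 The endpoint reported here, percent growth, reads 100 for growth as untreated, 0 for no net growth and -100 for all cells dead.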 A number with no mark means an inactive call. Active and inactive are the calls of the source. The calls were made as follows: active = growth percent below 10; inactive = the rest.
# What was measured:
# Experiment in all cases: NCI-60 one-dose screen, 48 h (100 = growth as untreated, 0 = no growth, -100 = all killed)
# Details in all cases: 10 µM unless noted
# DU-145 prostate = system: DU-145 prostate
# K-562 leukemia = system: K-562 leukemia
# MALME-3M melanoma = system: MALME-3M melanoma
# MDA-MB-231 breast = system: MDA-MB-231 breast
# RXF 393 renal = system: RXF 393 renal
# SF-268 CNS = system: SF-268 CNS
# SF-295 CNS = system: SF-295 CNS
# SF-539 CNS = system: SF-539 CNS
# UACC-257 melanoma = system: UACC-257 melanoma
# M14 melanoma = system: M14 melanoma
# HCT-15 colon = system: HCT-15 colon
# HT29 colon = system: HT29 colon
# SNB-75 CNS = system: SNB-75 CNS
# SNB-19 CNS = system: SNB-19 CNS
# U251 CNS = system: U251 CNS
# PC-3 prostate = system: PC-3 prostate
# SK-MEL-5 melanoma = system: SK-MEL-5 melanoma
# UACC-62 melanoma = system: UACC-62 melanoma
# LOX IMVI melanoma = system: LOX IMVI melanoma
# SK-MEL-28 melanoma = system: SK-MEL-28 melanoma
Compound,growth (DU-145 prostate),growth (K-562 leukemia),growth (MALME-3M melanoma),growth (MDA-MB-231 breast),growth (RXF 393 renal),growth (SF-268 CNS),growth (SF-295 CNS),growth (SF-539 CNS),growth (UACC-257 melanoma),growth (M14 melanoma),growth (HCT-15 colon),growth (HT29 colon),growth (SNB-75 CNS),growth (SNB-19 CNS),growth (U251 CNS),growth (PC-3 prostate),growth (SK-MEL-5 melanoma),growth (UACC-62 melanoma),growth (LOX IMVI melanoma),growth (SK-MEL-28 melanoma)
Cc1cnc(N)nc1OCC(C)(C)CNC(=O)c1cccc(-c2ccc(S(=O)(=O)Nc3ccc4c(c3)N(C(=O)C3CC3)CCC4)cc2)c1,77.4%,34.3%,80.7%,68.1%,74.6%,67.5%,55.3%,75.2%,46.6%,96.4%,67.6%,42.1%,48.1%,67.9%,59.4%,51.8%,-36.1% (active),47.8%,76.6%,82.4%
CCCCN(CC)CC(CC)Nc1cc(OC)cc2cccnc12 (stereo not given),110%,114%,110%,115%,122%,104%,109%,102%,92.9%,109%,97.2%,103%,100%,110%,101%,96.5%,99.9%,106%,114%,121%
C[n+]1c(-c2ccccc2)c2cc(N)ccc2c2ccccc21,43.8%,33.4%,-19.5% (active),70.8%,58.9%,-6.88% (active),75.6%,28.5%,8.1% (active),74.3%,101%,31.5%,-0.792% (active),-2.68% (active),11.6%,58.4%,0.275% (active),0.188% (active),40.2%,10.4%
C[N+](C)(C)c1ncnc2[n-]cnc12,99%,101%,98.3%,86.5%,97%,91%,88.7%,89.5%,-29.9% (active),89.9%,104%,104%,82.1%,91.2%,91.6%,92%,90.1%,83.2%,75.5%,94.6%
Cc1ccccc1OC(=O)c1cccc(Cl)c1,126%,95.4%,97.3%,118%,113%,101%,122%,101%,111%,110%,104%,103%,86.2%,109%,129%,92.2%,103%,105%,98%,113%
C[C@H]1[C@H](C)CC[C@]2(COC(=O)CCC(=O)O)CC[C@]3(C)C(=CC[C@@H]4[C@@]5(C)CCCNC(C)(C)[C@@H]5CC[C@]43C)[C@H]12,79.8% [100 µM],48.9% [100 µM],77.1% [100 µM],45.1% [100 µM],53% [100 µM],62.5% [100 µM],59.1% [100 µM],50.9% [100 µM],78.5% [100 µM],92% [100 µM],65.9% [100 µM],52.2% [100 µM],-2.3% [100 µM] (active),53.1% [100 µM],60.7% [100 µM],32.7% [100 µM],46.2% [100 µM],56.3% [100 µM],70.5% [100 µM],82.2% [100 µM]
COc1cc2c(cc1OCCCCCOc1ccc(-n3c(C)nc4ccccc4c3=O)cc1)N=C[C@@H]1CCCN1C2=O,-25.2% (active),-17.5% (active),-78.9% (active),2.33% (active),-73.9% (active),-5.47% (active),-8.19% (active),-63% (active),20%,-64.3% (active),9.39% (active),-1.24% (active),-80.9% (active),1.38% (active),3.85% (active),4.39% (active),-79.6% (active),-74% (active),-32.2% (active),-66.8% (active)
CC(=O)OC[C@]12CC[C@@H]([C@@H](C)C(N)=O)[C@@H]1[C@H]1CC[C@@H]3[C@@]4(C)CC[C@H](OC(C)=O)C(C)(C)[C@@H]4CC[C@@]3(C)[C@]1(C)CC2,-69.9% [100 µM] (active),3.1% [100 µM] (active),-89% [100 µM] (active),-88.6% [100 µM] (active),-64.9% [100 µM] (active),-61% [100 µM] (active),-50.8% [100 µM] (active),-83.9% [100 µM] (active),-46.2% [100 µM] (active),-44.3% [100 µM] (active),-44.1% [100 µM] (active),-77.7% [100 µM] (active),-47.8% [100 µM] (active),-40% [100 µM] (active),-51.4% [100 µM] (active),-47.4% [100 µM] (active),-71.9% [100 µM] (active),-83% [100 µM] (active),-85.5% [100 µM] (active),-73.2% [100 µM] (active)
CO[C@H]1CC[C@@]2(C)C(=CC[C@H]3[C@@H]4C[C@H](O)C[C@@]4(C)CC[C@@H]32)C1,42.1%,20.7%,52.1%,56.2%,58.5%,49.2%,40.8%,38%,65.2%,36.6%,36.4%,69%,32.8%,55.3%,38.6%,68.3%,30.9%,42.6%,48.7%,68.5%
COc1cc(C(=O)/C=C/c2c(-c3ccc(F)cc3)nc3sccn23)cc(OC)c1OC,27.4%,39.1%,33.6%,51%,-50.6% (active),25.4%,3.82% (active),-57.9% (active),39.9%,35.3%,27.8%,5.08% (active),32.3%,10%,5.59% (active),19.9%,-50.5% (active),23.3%,15.6%,52.2%
Cc1c(Cn2cc(COc3ccc(Br)cc3)nn2)c(C)c(Cn2cc(COc3ccc(Br)cc3)nn2)c(C)c1Cn1cc(COc2ccc(Br)cc2)nn1,104%,103%,89.1%,89.7%,102%,97%,89.6%,96%,80.2%,97.7%,104%,92.4%,81.1%,89.7%,91.3%,87.9%,98.4%,76.9%,35%,94.1%
c1ccc(-c2nc(N3CCCNCC3)c3nc(-c4ccccc4)oc3n2)cc1,-18.4% (active),0.76% (active),76.9%,-3.19% (active),27.1%,52%,96.2%,76.3%,100%,95.7%,-80.4% (active),-63.4% (active),53.1%,70.4%,-90.9% (active),-27.3% (active),55.6%,-77.8% (active),-95.7% (active),83.7%
O=[N+]([O-])c1cccc(/C=C/c2ccc3ccccc3n2)c1,71.4%,94.7%,68.5%,45.7%,62.1%,72.9%,53.2%,78.1%,74.8%,82.3%,82.5%,76.5%,7.41% (active),64.1%,72.2%,77.8%,82%,82.9%,70.5%,87.3%
CCCCCC1CCCCN1C(=O)OCCCC (stereo not given),118%,109%,88.9%,77.5%,96.9%,99.1%,89.3%,92%,-7.74% (active),105%,101%,103%,81.4%,105%,104%,111%,99.4%,76.4%,94.7%,116%
